Screening results from PubChem BioAssay.
This is a sample that favours compounds with a hit; in the whole collection about 7.2% have one here.
HCV inh: blocks hepatitis C virus. Huh7.5.1 HCVcc-Cre infection, luciferase reporter, 44 h. Potency, µM (series often up to 41.8 µM), for inactives: top-dose activity change, negative = inhibition, usual class: inhibitors. 340,000 compounds, 3.4% hits. AID 651820
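Whole-lifecycle infectious HCVcc-Cre system; cells 1,000/well, compound then virus (~0.5 moi) added 4 h after plating, 44 h culture. Luciferase read 15 sec following 15 min substrate incubation, room temp.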
FMDV antiviral: antivirals against foot and mouth disease virus; FMDV antiviral cell-based qHTS; Potency, µM (series often up to 57.9 µM), for inactives: at the highest dose activity change, negative = inhibition, actives largely listed as inhibitors; 410,000 compounds, 1.2% hits; AID 1159524; calls by dose curve; tested in HEK293T cells; also: read-out not given here; nearly all actives have a fitted effect of over 45% in size
Sm TGR inh: blocks Schistosoma mansoni thioredoxin glutathione reductase; Q962Y6; Potency, µM (highest dose often 114 µM), without a hit: at the top dose activity change, negative = inhibition, usual class: inhibitors; 360,000 compounds, 3% hits; purified TGR, DTNB reduction, TNB absorbance 405 nm; also: nearly all actives have a fitted effect of over 60% in size
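Kinetic colorimetric format: TGR-catalysed, NADPH-driven DTNB reduction monitored via TNB absorbance. Enzyme dispensed at 20 nM; compound exposure 15 min at room temperature before reaction start.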
Lassa entry inh: inhibitors of Lassa virus binding or cell entry | Lassa virus pseudotype entry inhibition, cell reporter | Potency, µM (series often up to 37.9 µM), for inactives: top-dose activity change, negative = inhibition, hits mostly inhibitors | 300,000 compounds, 1.2% hits | AID 540256; calls by dose curve; tested in HEK293 cells; also: nearly all actives have a fitted effect of over 50% in size
RE007 growth inh: less growth of the S. pombe RE007 Vpr strain; S. pombe RE007 Vpr strain, BacTiter-Glo ATP luminescence, 24 h; Potency, µM (series often up to 92.2 µM), without a hit: at the top dose activity change, negative = less growth, usual class: inhibitors; 360,000 compounds, 0.21% hits; active = well fitted falling curve with a large enough effect; inconclusive = small, poorly fitted or top-dose-only effect; inactive = no such curve, though single readings can be large or run the other way; also: nearly all actives have a fitted effect of over 50% in size
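Fission yeast strain RE007, carrying one chromosomally integrated HIV-1 vpr copy, was seeded at OD 0.01 in PMG+AL medium with 23 nL pinned compound. After 24 h at 30 °C and 99% humidity, viability was read by BacTiter-Glo luminescence.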
Marburg entry inh: blocks Marburg virus binding to or entry into cells; Marburg virus pseudotyped entry inhibition, cell reporter; Potency, µM (series often up to 37.8 µM), for inactives: at the highest dose activity change, negative = inhibition, hits mostly inhibitors; 300,000 compounds, 1.8% hits; AID 540276; calls by dose curve; tested in HEK293 cells
An asterisk follows results filed as active; ? = inconclusive; · = not tested or not shown; ! = a repeat was not active; [ ] = another dose, or the depositor's remark. Unless noted, calls follow the shape of the dose curve; as a rule, active = well fitted curve in the direction sought with a large enough effect; inconclusive = small, poorly fitted or top-dose-only effect, or another doubt; inactive = no such curve, though single readings can be large; an effect the other way counts as inactive or inconclusive. % is scaled to controls: 0 for no effect and ±100 for the full control effect; potency is read from the fitted curve at half-maximal effect.

SMILES	HCV inh	FMDV antiviral	Sm TGR inh	Lassa entry inh	RE007 growth inh	Marburg entry inh
CC(C)c1ccc(CN(C)C(=O)c2ccc(S(=O)(=O)NCc3ccco3)cc2)cc1	6.3µM*	-26%	-1%	·	0%	·
Cc1ccc(NC(=O)Cn2c(=O)n(Cc3ccco3)c(=O)c3sc4ccccc4c32)cc1C	·	0%	-2%	4%[46.1 µM]	·	5%[46.1 µM]
COc1cccc([C@H]2/C(=C(\O)c3ccc(OC)c(OC)c3)C(=O)C(=O)N2c2cc(C)on2)c1	·	·	·	·	·	-12%[46.1 µM]
N#Cc1ccc(CN2CC[C@@]3(CCCN(C(=O)c4cc(C(F)(F)F)cc(C(F)(F)F)c4)C3)C2)cc1	·	-15%	·	·	·	·
O=C(C[n+]1cn(C(F)F)c2ccccc21)c1ccc(OC(F)F)cc1	5%	38%	7.1µM*	19%	0%	-4%
CCOc1ccc(NC(=O)CSc2ncc(-c3ccc(F)cc3)n2Cc2ccco2)cc1	10µM*	-15%	-19%	·	1%	·
Cc1ccc(OCC(=O)N(Cc2sccc2C)C2CCS(=O)(=O)C2)cc1 (stereo unspecified)	·	36%	6%	-20%[46.1 µM]	·	8%[46.1 µM]
CCc1noc(C)c1C(=O)N1CC(C)SC1=Nc1ccc(Cl)cc1 (stereo unspecified)	?	-22%	0%	-9%	11%	-23%
CCCCCOC(=O)[C@H](C)c1c(C)[nH]c(=S)[nH]c1=O	·	·	·	·	·	4%
Cc1oc(-c2ccc(C(=O)NC(C)c3ccccc3)cc2)nc1CS(=O)(=O)c1ccccc1 (stereo unspecified)	·	-23%	?	-9%[46.1 µM]	·	·
CCOc1cc(-c2noc(CCCC(N)=O)n2)cc(Br)c1OC	?	-16%	5%	-2%	-10%	13%
O=C(N/N=C/c1ccc(-c2ccccc2[N+](=O)[O-])o1)[C@H]1C[C@@H]1c1ccccc1	?	14%	-24%	0.82µM*	0%	?
O=C(c1ccc(CS(=O)(=O)c2ccccc2)o1)N1CCOCC1	3%	-21%	40µM*	·	18%	·
Cc1nc(NC(=O)c2ccc(OCC(C)C)cc2)sc1Cc1ccc2c(c1)OCO2	14µM*	-9%	-2%	·	4%	·
CCOC(=O)c1cccc(NC(=O)CCn2cccc2)c1	-4%	-22%	-29%	8.9µM*	4%	-26%
COC(=O)\C(C(C)=O)=C(/C=C/C=C/C=C/N(C)C)N(C)C	-20%	-20%	35µM*	0%	-13%	?
Cn1cnnc1SCc1ccccc1	30%	-25%	-3%	7%	4%	-2%
O=C(O)c1ccccc1NC(=O)C1CCN(S(=O)(=O)c2ccc3c(c2)OCCO3)CC1	·	0%	·	·	-18%	·
O=C(Nc1cccc(S(=O)(=O)N2CCCCC2)c1)[C@@H]1CCCN1S(=O)(=O)c1ccccc1C(F)(F)F	14µM*	-19%	·	·	-9%	·
COc1ccc(NC(=O)CCS(=O)(=O)c2nc(-c3ccc4c(c3)OCO4)cc(C(F)(F)F)n2)cc1	·	-6%	79µM*	-32%[46.1 µM]	·	-17%[46.1 µM]
Cc1ccccc1CN1CCc2nc(N3CCN(c4ncccn4)CC3)ncc2C1	·	?	-14%	?	·	·
COc1ccc(S(=O)(=O)N2CCCN(CC(=O)Nc3ccc(OC)cc3OC)CC2)cc1	·	0%	11%	-11%[46.1 µM]	·	4%[46.1 µM]
COc1ccc(-n2c(CNc3ccc(C)cc3)nnc2SCc2ccccc2)cc1	-6%	-14%	1%	11µM*	·	?
COc1ccc(-n2c(CCNC(=O)c3ccccc3C(F)(F)F)nnc2SC)cc1	·	0%	·	·	·	·
COc1ccc(Cl)cc1NC(=S)NCc1cccnc1	?	54%	13µM*	·	-9%	·
COCCNc1nc(NCc2cccc(OC)c2OC)c2sccc2n1	·	?	·	·	-2%	·
O=S(=O)(c1ccccc1)c1ncc(C(F)(F)F)cc1O	6%	-6%	-8%	-29%[46.1 µM]	-25%	8%[46.1 µM]
